Results: the antibiotic and cytotoxicity screens of Wong et al. (2023)
Screen size: about 39,000 compounds; about 3,300 (8.5%) were called active. Many of the other results were omitted from the sample, so actives are more common in it than they were.

These molecules were tested on HepG2 (assay: cytotoxicity call (relative viability < 0.9)). Details: 10 µM.

Compound	cytotoxicity call
COc1ccc(S(=O)(=O)Nc2ccc3c(c2)C(=O)N([C@@H](C)CO)C[C@@H](C)[C@@H](CN(C)S(C)(=O)=O)OCCCC[C@@H](C)O3)cc1	inactive
C[C@H]1CN([C@@H](C)CO)C(=O)c2cc(NC(=O)CCN3CCOCC3)ccc2O[C@@H]1CN(C)C(=O)Nc1ccc2c(c1)OCO2	inactive
COCC(=O)N(C)C[C@@H]1Oc2cc(C#C[C@H](C)O)ccc2S(=O)(=O)N([C@H](C)CO)C[C@@H]1C	inactive
C[C@@H]1CN([C@@H](C)CO)C(=O)Cc2cc(NC(=O)Cn3cnnn3)ccc2O[C@H]1CN(C)C(=O)Nc1ccccc1	inactive
C[C@H]1CN([C@@H](C)CO)C(=O)c2cc(Br)cnc2O[C@@H]1CN(C)C(=O)Nc1ccc(F)cc1	inactive
C[C@@H]1CN([C@@H](C)CO)C(=O)c2cc(NS(=O)(=O)c3ccc(F)cc3)ccc2O[C@@H](C)CCCCO[C@@H]1CN(C)C(=O)Nc1ccc(F)cc1	inactive
C[C@@H]1O[C@@H](OC[C@H]2O[C@@H](Oc3cc(O)c4c(c3)O[C@@H](c3ccc(O)cc3)CC4=O)[C@H](O)[C@@H](O)[C@@H]2O)[C@H](O)[C@H](O)[C@H]1O	inactive
Cc1ccc(S(=O)(=O)N(C)C[C@@H]2OCCCC[C@@H](C)Oc3ccc(NC(=O)Nc4ccc(F)cc4)cc3C(=O)N([C@@H](C)CO)C[C@@H]2C)cc1	inactive
Cc1cnc(Nc2ccc(F)cc2Cl)nc1-c1c[nH]c(C(=O)N[C@H](CO)c2cccc(Cl)c2)c1	active
CC(C)(C[C@H]1CN(S(=O)(=O)c2cccc(C(F)(F)F)c2)c2cc(-c3cc(F)cc(OC(F)F)c3)ccc2O1)C(=O)O	inactive
C[C@@H]1CCCCO[C@@H](CN(C)C(=O)NC2CCCCC2)[C@H](C)CN([C@H](C)CO)C(=O)c2cc(NS(=O)(=O)c3ccccc3)ccc2O1	inactive
C[C@H](CO)N1C[C@H](C)[C@H](CN(C)S(=O)(=O)c2ccc(C#N)cc2)Oc2ncc(C#Cc3cccc(F)c3)cc2C1=O	inactive
COCC#Cc1ccc2c(c1)O[C@H](CN(C)C(=O)Nc1ccccc1F)[C@H](C)CN([C@H](C)CO)S2(=O)=O	inactive
C[C@@H]1CCCCO[C@H](CN(C)Cc2ccc(C(F)(F)F)cc2)[C@@H](C)CN([C@@H](C)CO)C(=O)c2cc(NC(=O)CCCN(C)C)ccc2O1	active
C=C1C(=O)OC2C1CCC(C)=CCCC1(C)OC21 (stereo not drawn)	active
COc1cccc(NC(=O)N[C@H]2CC[C@@H](CC(=O)N3CCOCC3)O[C@H]2CO)c1	inactive
C[C@@H]1CN([C@@H](C)CO)C(=O)CCCn2cc(nn2)CO[C@H]1CN(C)C(=O)Nc1ccc(N2CCCCC2)cc1	inactive
COc1ccc(S(=O)(=O)Nc2ccc3c(c2)C(=O)N([C@H](C)CO)C[C@@H](C)[C@H](CN(C)C(=O)Nc2ccc(F)cc2)OCCCC[C@@H](C)O3)cc1	inactive
Cc1ccc(C(=O)Oc2ccc(/C=N/c3cccs3)cc2)cc1	active
Cc1nnc(SCC2=C(C(=O)O)N3C(=O)[C@@H](N)[C@H]3SC2)s1	inactive
C[C@@H]1CCCCO[C@H](CN(C)CC2CCCCC2)[C@H](C)CN([C@@H](C)CO)C(=O)c2cc(NC(=O)Nc3ccc(F)cc3)ccc2O1	active

Compound	cytotoxicity call
C=CCOC(=O)N(C)C[C@@H]1OCCCC[C@H](C)Oc2ccc(NC(=O)Nc3ccccc3)cc2C(=O)N([C@H](C)COC(=O)c2ccccc2)C[C@H]1C	inactive
COc1ccc(NC(=O)N(C)C[C@H]2Oc3cc(C#CCN(C)C)ccc3S(=O)(=O)N([C@@H](C)CO)C[C@@H]2C)cc1	inactive
C[C@@H]1CN([C@@H](C)CO)C(=O)c2cc(NC(=O)c3ccccc3)ccc2O[C@@H](C)CCCCO[C@@H]1CN(C)Cc1ccc2c(c1)OCO2	inactive
Cc1ccccc1S(=O)(=O)N1C[C@@H](O)COC[C@@H]2O[C@H](CC(=O)NCCc3ccncc3)CC[C@H]21	inactive
CN1C(=O)c2cc(NC(=O)c3cscn3)ccc2OC[C@H]2O[C@H](CC(=O)N3CCOCC3)CC[C@@H]21	inactive
C[C@H](CO)N1C[C@H](C)[C@H](CN(C)C(=O)Nc2ccc(F)cc2)OCCCC[C@H](C)Oc2ccc(NC(=O)C3CCCC3)cc2C1=O	inactive
Cc1ccc(S(=O)(=O)Nc2ccc3c(c2)C(=O)N([C@H](C)CO)C[C@H](C)[C@@H](CN(C)S(=O)(=O)c2ccc(C)cc2)OCCCC[C@H](C)O3)cc1	inactive
O=C(O)Cn1c(=O)oc2ccccc21	inactive
C[C@H](CO)N1C[C@H](C)[C@@H](CN(C)Cc2ccccc2)OCCCC[C@H](C)Oc2ccc(NS(=O)(=O)c3cccs3)cc2C1=O	inactive
C[C@H]1CN([C@@H](C)CO)C(=O)c2cc(NC(=O)CCN3CCOCC3)ccc2O[C@H]1CN(C)C(=O)Nc1ccc2c(c1)OCO2	inactive
C[C@@H]1CCCCO[C@@H](CN(C)CC2CCCCC2)[C@H](C)CN([C@H](C)CO)C(=O)c2cc(NC(=O)Nc3ccc(F)cc3)ccc2O1	active
O=C(O)CNC(=O)C(=O)O	active
COc1ccc(C)c2c1CCCC2=O	inactive
C[C@@H]1CN([C@H](C)CO)C(=O)c2cc(NS(=O)(=O)c3ccccc3)ccc2O[C@@H](C)CCCCO[C@H]1CN(C)Cc1ccc(Cl)c(Cl)c1	inactive
C[C@H](CO)N1C[C@H](C)[C@H](CN(C)Cc2ccc(Cl)c(Cl)c2)Oc2ccc(NS(=O)(=O)c3ccc(Cl)cc3)cc2C1=O	active
CC(=O)OC1CC23CC24CCC(OC2OCC(O)C(O)C2O)C(C)(C)C4CCC3C2(C)CC3OC4(CC(C)C3C12C)OC(O)C1(C)OC41 (stereo not drawn)	inactive
C[C@H](CO)N1C[C@H](C)[C@H](CN(C)Cc2ccc(Cl)c(Cl)c2)Oc2ccc(NS(=O)(=O)c3ccc(F)cc3)cc2C1=O	inactive
CO[C@@H]1CN(C)C(=O)c2ccc(NC(=O)c3ccccc3)cc2OC[C@@H](C)N(C(=O)CN(C)C)C[C@@H]1C	inactive
C=C(C)C1=NC(C)(C)C[C@H](C)O1	inactive
CCOC(=O)[C@H]1C/C=C/C[C@H](C(=O)OCC)C(=O)O[C@H]2[C@@H](OC)O[C@H](CO)[C@@H](OC(=O)Nc3cccc(F)c3)[C@@H]2OC1=O	active
C[C@@H]1CN([C@H](C)CO)C(=O)c2cc(NC(=O)CCN3CCOCC3)ccc2O[C@@H]1CN(C)Cc1ccc2c(c1)OCO2	inactive

Compound	cytotoxicity call
C[C@H](CO)N1C[C@H](C)[C@H](CN(C)CC2CCCCC2)Oc2ccc(NC(=O)Nc3ccc(F)cc3)cc2CC1=O	active
CNC[C@H]1Oc2ccc(NC(=O)Cn3cnnn3)cc2CC(=O)N([C@@H](C)CO)C[C@H]1C	inactive
C[C@H]1CN([C@@H](C)CO)C(=O)c2cccc(NC(=O)Nc3ccc4c(c3)OCO4)c2O[C@H]1CN(C)Cc1ccc(C(F)(F)F)cc1	inactive
Cc1ccc(S(=O)(=O)Nc2ccc3c(c2)C(=O)N([C@H](C)CO)C[C@@H](C)[C@@H](CN(C)CC2CCCCC2)OCCCC[C@@H](C)O3)cc1	active
Cc1cc(C=Cc2ccc3cc(N(C)C)ccc3[n+]2C)c(C)n1-c1ccccc1.O=C([O-])c1cc2ccccc2c(Cc2c(O)c(C(=O)O)cc3ccccc23)c1O	active
CC(=O)O[C@H]1C[C@@H]2CC[C@@H]3[C@H](CC[C@@]4(C)[C@H]3C[C@H]([N+]3(C)CCCCC3)[C@@H]4OC(C)=O)[C@@]2(C)C[C@@H]1N1CCCCC1	inactive
COc1ccc(CN(C)C[C@@H]2OCCCC[C@H](C)Oc3ccc(NC(=O)Nc4ccc(OC)cc4)cc3C(=O)N([C@@H](C)CO)C[C@H]2C)cc1	active
COc1cccc(C#Cc2ccc([C@@H]3[C@H]4CN(S(=O)(=O)c5ccccc5C)CC(=O)N4[C@H]3CO)cc2)c1	inactive
C=CCC[C@@H](Cc1ccc(F)cc1)C(=O)O[C@@H](CNC(=O)[C@H](CC=C)CC(=O)N(CCO)Cc1ccccc1)c1ccccc1	active
O=C(C[C@H]1CC[C@H]2[C@@H](COC[C@@H](O)CN2S(=O)(=O)c2ccc(Cl)cc2)O1)NCc1ccncn1	inactive
C[C@H]1CCCCO[C@H](CN(C)Cc2ccccc2)[C@@H](C)CN([C@@H](C)CO)C(=O)c2cc(NC(=O)Nc3ccc(F)cc3)ccc2O1	active
O=C(C[C@@H]1C=C[C@H](NC(=O)C2CC2)[C@@H](CO)O1)NCCCN1CCOCC1	inactive
O=C(C=Cc1ccc(O)c(O)c1)OC1CC(O)(C(=O)O)CC(O)C1O (stereo not drawn)	inactive
COCc1cn(CC[C@H]2CC[C@@H](NC(=O)CCN3CCCCC3)[C@@H](CO)O2)nn1	inactive
O=C(N[C@@H]1C=C[C@H](CC(=O)N2CCOCC2)O[C@@H]1CO)c1ccccn1	inactive
C[C@@H]1CN([C@H](C)CO)C(=O)Cc2cc(NC(=O)Nc3cccc4ccccc34)ccc2O[C@H]1CN(C)S(=O)(=O)c1ccc(Cl)cc1	inactive
Cc1ccc(S(=O)(=O)N(C)C[C@H]2Oc3ccc(NC(=O)Cn4cnnn4)cc3CC(=O)N([C@H](C)CO)C[C@H]2C)cc1	inactive
C[C@@H]1CCCCO[C@H](CN(C)C(=O)Cc2ccccc2)[C@H](C)CN([C@@H](C)CO)C(=O)c2cc(NS(=O)(=O)c3ccc(Cl)cc3)ccc2O1	inactive
C[C@@H]1CN([C@H](C)CO)C(=O)c2cccc(NS(C)(=O)=O)c2O[C@H]1CN(C)C(=O)Nc1ccc2c(c1)OCO2	inactive
O=C(C[C@@H]1C[C@@H]2c3cc(NC(=O)NC4CCCC4)ccc3O[C@@H]2[C@H](CO)O1)NCc1ccc(Oc2ccccc2)cc1	inactive
C[C@@H]1CN([C@H](C)CO)C(=O)Cc2cc(NC(=O)Cc3cn(C)c4ccccc34)ccc2O[C@H]1CN(C)Cc1ccc(Cl)c(Cl)c1	inactive
